PubChem BioAssay (Tox21)
“And” between values parts separate entries of the source, which are not always exact repeats. Equal values may be shown once. Records with an inconclusive call do not appear. More than one record can exist for a structure, and the calls need not agree. The source made the active and inactive calls. Unless noted, calls come from the whole dose curve.

Assays:
[1] = Nuclear factor erythroid 2-related factor 2/antioxidant responsive element (Nrf2/ARE) small molecule agonists: qHTS cell viability counter screen in human keratinocytes (AID 1919968; active = well fitted curve in the direction sought with a large enough effect in the repeat runs; an effect the other way counts as inactive or inconclusive; note: nearly all actives have a fitted effect of over 55% in size; note: potency is the fitted concentration of half-maximal effect)
How it was run: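 Fluorescence read-out from CellTiter-Fluor after 1 h at 37 C. Wells held HaCaT-derived ARE-luciferase reporter cells (1,500/well) treated 23 h with DMSO-dissolved compounds. Run in the same wells as the luciferase agonist read.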

[2] = Nuclear factor erythroid 2-related factor 2/antioxidant responsive element (Nrf2/ARE) small molecule agonists: luciferase reporter gene qHTS assay in human keratinocytes (AID 1919969); note: nearly all actives have a fitted effect of over 35% in size; note: potency is the fitted concentration of half-maximal effect
[3] = target: Gonadotropin-releasing hormone receptor (Homo sapiens) (UniProt P30968); assay: Human gonadotropin-releasing hormone receptor (GnRHR) small molecule agonists, calcium flux assay in GnRHR-HEK293 cells (AID 1920063); note: nearly all actives have a fitted effect of over 35% in size
How it was run: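 Calcium-dye fluorescence, Ex/Em=480/540, recorded every 1 sec over 3 min after compound addition to GnRHR-HEK293 cells. Cells had been seeded 18 hours earlier and dye-loaded for 1 hour at 37 C. Fifteen concentrations, triplicates.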

[4] = target: KiSS-1 receptor (Homo sapiens) (UniProt Q969F8); assay: Human kisspeptin (KISS1R) small molecule agonists, calcium flux assay in KISS1R-HEK293 cells (AID 1920064; active = well fitted curve in the direction sought with a large enough effect in the repeat runs; an effect the other way counts as inactive or inconclusive)
How it was run: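 Calcium flux read-out: kinetic fluorescence at Ex/Em=480/540, 1 s intervals over 3 min, after pin-tool compound addition to dye-loaded KISS1R-HEK293 cells. Fifteen concentrations, triplicates.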

[5] = G protein-coupled receptor (GPCR) small molecule agonists, calcium flux assay: HEK293 wild type cell line counter screen (AID 1920065)
How it was run: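 Agonist mode; 18 h seeding at 37 C, 1 h dye load at 37 C; compounds pinned from DMSO, ATP as positive control; kinetic fluorescence 480/540 nm, 3 min, 1 s reads; 15 concentrations, triplicate.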

[6] = p53 small molecule agonists, cell-based qHTS assay with human liver microsomes (AID 1963577)
How it was run: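 Compounds act here after metabolic activation: human liver microsomes and NADPH, both at 0.5 mg/mL final, were co-added to p53RE-bla cells. Incubation ran 16 h at 37 C, followed by LiveBLAzer detection.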

[7] = p53 small molecule agonists, cell-based qHTS assay with rat liver microsomes (AID 1963578)
How it was run: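 Read-out is beta-lactamase reporter fluorescence (LiveBLAzer, 2 h, room temperature, dark) in p53RE-bla cells treated 16 h at 37 C with compound, rat liver microsomes and NADPH, both 0.5 mg/mL final.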

[8] = p53 small molecule agonists, cell-based qHTS assay with human liver microsomes: qHTS cell viability counter screen (AID 1963579); note: nearly all actives have a fitted effect of over 45% in size; note: potency is the fitted concentration of half-maximal effect
How it was run: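 Cells carrying the p53 response-element beta-lactamase reporter are treated for 16 h at 37 C with test compounds in the presence of human liver microsomes and NADPH (both 0.5 mg/mL final); ATP-based CellTiter-Glo luminescence then reports viability.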

[9] = p53 small molecule agonists, cell-based qHTS assay: qHTS cell viability counter screen (AID 1963581); note: nearly all actives have a fitted effect of over 45% in size
How it was run: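 Cytotoxicity read-out: ATP-based luminescence (CellTiter-Glo, 30 min RT) measured in the same wells as the p53 reporter assay, HCT-116 p53RE-bla cells, 16 h compound exposure at 37 C.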

[10] = p53 small molecule agonists, cell-based qHTS assay (AID 1963582; active = well fitted activation curve with a large enough effect in the signal ratio in the repeat runs, not every such curve was filed as active; the % refers to the signal ratio; note: potency is the fitted concentration of half-maximal effect)
How it was run: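 Fluorescence intensity read-out of a beta-lactamase reporter under a p53 response element. Cells were exposed to DMSO-dissolved compounds for 16 h at 37 C, then developed with FRET substrate for 2 h at RT.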

[11] = target: 5-hydroxytryptamine receptor 2A (Homo sapiens) (UniProt P28223); assay: 5-hydroxytryptamine receptor 2A (HTR2A) small molecule antagonists, cell-based qHTS assay (AID 1963586); note: nearly all actives have a fitted effect of over 45% in size
How it was run: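 CHO cells stably expressing human HTR2A were plated for 18 h at 37 C, then loaded with calcium dye for 1 h. Compounds were preincubated 5 min at room temperature before DOI (4 nM solution) was added. Kinetic fluorescence was read for 3 min.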

[12] = target: 5-hydroxytryptamine receptor 2A (Homo sapiens) (UniProt P28223); assay: 5-hydroxytryptamine receptor 2A (HTR2A) small molecule agonists, cell-based qHTS assay (AID 1963587); note: nearly all actives have a fitted effect of over 30% in size; note: potency is the fitted concentration of half-maximal effect
How it was run: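 HTR2A-CHO cells, plated 18 h at 37 C/5% CO2, dye-loaded 1 h at 37 C; compounds in DMSO added by pin tool (agonist mode). Intracellular calcium flux read as kinetic fluorescence on FDSS over 2 min at 1 s intervals.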

[13] = target: Muscarinic acetylcholine receptor M1 (Homo sapiens) (UniProt P11229); assay: Cholinergic receptor muscarinic 1 (CHRM1) small molecule agonists, cell-based qHTS assay (AID 1963589); note: nearly all actives have a fitted effect of over 35% in size
How it was run: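 Calcium flux read-out: kinetic fluorescence at 1 sec intervals after pin-tool compound addition to dye-loaded CHRM1-CHO cells (human M1). Agonist mode; 15 concentrations tested in triplicate independent runs.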

[14] = cAMP Responsive Elements (CRE) small molecule agonists, cell-based qHTS assay (AID 1963590)
How it was run: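 Beta-lactamase reporter readout: LiveBLAzer B/G FRET substrate, 2 h at room temperature, added after 3 h compound treatment of CRE-bla HEK 293T cells at 37 C/5% CO2.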

[15] = cAMP Responsive Elements (CRE) small molecule antagonists, cell-based qHTS assay (AID 1963591; active = well fitted inhibition curve with a large enough effect in the signal ratio in the repeat runs, not every such curve was filed as active; the % refers to the signal ratio)
How it was run: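 HEK293T CRE-bla; 18 h preincubation; compound pin-transfer; NKH477 0.25 uM final, 3 h, 37 C; LiveBLAzer FRET substrate 2 h RT.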

[16] = target: Beta-2 adrenergic receptor (Homo sapiens) (UniProt P07550); assay: Adrenergic beta2 receptor (ADRB2) small molecule antagonists, cell-based qHTS assay (AID 1963592); note: series mostly up to about 92 µM; nearly all actives have a fitted effect of over 50% in size
How it was run: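 Assay format: CHO-ADRB2 cells, 18-20hr seeding at 37C/5% CO2, then compound plus 1nM isoproterenol agonist mix for 0.5hr RT. Homogeneous time-resolved fluorescence cAMP detection after 1hr, expressed as 665/615 nm ratio.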

[17] = target: D(2) dopamine receptor (Homo sapiens) (UniProt P14416); assay: Dopamine D2 receptor (DRD2) small molecule agonists, cell-based qHTS assay (AID 1963594); note: nearly all actives have a fitted effect of over 35% in size
How it was run: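 HEK293 cells stably expressing DRD2 were cultured 24 h at 37 C, then given Ro20-1724 (0.1 mM final) and compounds for 10 min at room temperature. NKH477 (200nM) was then added for 30 min. cAMP was read by HTRF.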

[18] = target: D(2) dopamine receptor (Homo sapiens) (UniProt P14416); assay: Dopamine D2 receptor (DRD2) small molecule antagonists, cell-based qHTS assay (AID 1963595; active = well fitted inhibition curve with a large enough effect in the signal ratio in the repeat runs, with a control signal flat; the % refers to the signal ratio)
How it was run: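 Readout: HTRF cAMP, cAMP-d2 competing with cellular cAMP for anti-cAMP cryptate, read after 1 h. Cells: DRD2-HEK293. Conditions: 0.1 mM Ro20-1724, 12 nM quinpirole, 200 nM NKH477, 30 min RT.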

[19] = target: Muscarinic acetylcholine receptor M1 (Homo sapiens) (UniProt P11229); assay: Cholinergic receptor muscarinic 1 (CHRM1) small molecule antagonists, cell-based qHTS assay (AID 1963588); note: nearly all actives have a fitted effect of over 40% in size
How it was run: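 Compounds were tested at 15 concentrations in three independent runs. Dye-loaded CHRM1-CHO cells were exposed 5 min at room temperature before stimulation by acetylcholine added at 50nM. Intracellular calcium was read kinetically on FDSS for 3 min.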

[20] = target: Beta-2 adrenergic receptor (Homo sapiens) (UniProt P07550); assay: Adrenergic beta2 receptor (ADRB2) small molecule agonists, cell-based qHTS assay (AID 1963593);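 note: CHO cells stably overexpressing human ADRB2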
How it was run: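 CHO cells stably over-expressing ADRB2 were plated overnight at 37C, then dosed with compounds plus a stimulation mix containing 100uM IBMX and 25uM Ro-20-1724 for 0.5hr at room temperature. cAMP was measured by HTRF competition, 1hr.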
% is set by controls: 0 for no effect and ±100 for the full control effect.

Chain of D(2) dopamine receptor (Homo sapiens) (P14416 whole entry, looked up): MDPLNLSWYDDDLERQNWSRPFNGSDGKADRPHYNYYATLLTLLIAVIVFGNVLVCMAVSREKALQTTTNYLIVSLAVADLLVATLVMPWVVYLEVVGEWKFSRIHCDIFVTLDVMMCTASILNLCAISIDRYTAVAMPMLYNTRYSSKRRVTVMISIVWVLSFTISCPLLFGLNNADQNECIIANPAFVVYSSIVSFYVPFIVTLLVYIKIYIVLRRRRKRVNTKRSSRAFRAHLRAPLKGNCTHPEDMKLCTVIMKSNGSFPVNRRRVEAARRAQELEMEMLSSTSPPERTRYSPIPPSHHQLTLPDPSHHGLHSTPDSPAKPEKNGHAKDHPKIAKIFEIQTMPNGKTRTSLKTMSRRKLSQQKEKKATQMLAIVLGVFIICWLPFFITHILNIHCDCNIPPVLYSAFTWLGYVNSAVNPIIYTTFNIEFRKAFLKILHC
Chain of Gonadotropin-releasing hormone receptor (Homo sapiens) (P30968 whole entry, looked up): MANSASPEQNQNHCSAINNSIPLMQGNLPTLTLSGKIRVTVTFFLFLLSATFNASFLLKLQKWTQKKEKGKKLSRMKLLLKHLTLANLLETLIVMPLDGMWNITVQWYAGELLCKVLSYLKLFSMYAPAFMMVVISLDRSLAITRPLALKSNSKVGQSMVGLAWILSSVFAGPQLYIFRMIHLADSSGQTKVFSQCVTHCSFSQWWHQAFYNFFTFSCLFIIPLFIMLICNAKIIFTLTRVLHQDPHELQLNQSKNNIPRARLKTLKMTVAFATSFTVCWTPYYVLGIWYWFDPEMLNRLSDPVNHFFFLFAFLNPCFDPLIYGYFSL
Chain of KiSS-1 receptor (Homo sapiens) (Q969F8 whole entry, looked up): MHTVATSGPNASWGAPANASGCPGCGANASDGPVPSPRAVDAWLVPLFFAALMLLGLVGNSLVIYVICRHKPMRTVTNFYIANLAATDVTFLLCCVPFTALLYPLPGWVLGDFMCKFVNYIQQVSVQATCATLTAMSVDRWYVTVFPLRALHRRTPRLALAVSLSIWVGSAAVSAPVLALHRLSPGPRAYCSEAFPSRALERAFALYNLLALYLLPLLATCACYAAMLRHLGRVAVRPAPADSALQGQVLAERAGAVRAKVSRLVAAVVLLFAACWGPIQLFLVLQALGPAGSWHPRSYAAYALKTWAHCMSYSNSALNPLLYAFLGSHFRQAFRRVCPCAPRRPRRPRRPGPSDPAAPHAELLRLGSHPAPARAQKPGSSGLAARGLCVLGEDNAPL
Chain of 5-hydroxytryptamine receptor 2A (Homo sapiens) (P28223 whole entry, looked up): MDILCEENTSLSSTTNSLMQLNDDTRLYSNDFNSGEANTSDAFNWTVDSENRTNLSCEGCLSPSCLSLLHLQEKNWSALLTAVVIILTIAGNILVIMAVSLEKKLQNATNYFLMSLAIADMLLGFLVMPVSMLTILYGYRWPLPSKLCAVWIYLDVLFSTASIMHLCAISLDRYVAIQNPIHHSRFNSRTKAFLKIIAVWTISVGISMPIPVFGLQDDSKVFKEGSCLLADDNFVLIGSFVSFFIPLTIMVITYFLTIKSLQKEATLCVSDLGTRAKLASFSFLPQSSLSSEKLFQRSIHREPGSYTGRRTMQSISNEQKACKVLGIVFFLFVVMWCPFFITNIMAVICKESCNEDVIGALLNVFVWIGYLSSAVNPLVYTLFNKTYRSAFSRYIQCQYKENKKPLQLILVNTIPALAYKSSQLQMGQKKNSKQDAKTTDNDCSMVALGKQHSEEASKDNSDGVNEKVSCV
Chain of Beta-2 adrenergic receptor (Homo sapiens) (P07550 whole entry, looked up): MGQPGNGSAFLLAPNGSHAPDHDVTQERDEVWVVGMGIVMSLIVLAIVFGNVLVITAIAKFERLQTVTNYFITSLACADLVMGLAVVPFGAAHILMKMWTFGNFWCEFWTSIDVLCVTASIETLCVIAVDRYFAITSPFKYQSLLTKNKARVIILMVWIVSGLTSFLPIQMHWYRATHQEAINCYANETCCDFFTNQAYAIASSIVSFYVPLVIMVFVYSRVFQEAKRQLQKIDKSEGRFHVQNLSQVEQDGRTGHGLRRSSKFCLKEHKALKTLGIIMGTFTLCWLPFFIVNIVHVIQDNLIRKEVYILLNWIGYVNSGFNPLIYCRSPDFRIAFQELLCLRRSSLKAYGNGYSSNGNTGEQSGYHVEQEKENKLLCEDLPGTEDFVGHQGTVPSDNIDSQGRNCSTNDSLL
Chain of Muscarinic acetylcholine receptor M1 (Homo sapiens) (P11229 whole entry, looked up): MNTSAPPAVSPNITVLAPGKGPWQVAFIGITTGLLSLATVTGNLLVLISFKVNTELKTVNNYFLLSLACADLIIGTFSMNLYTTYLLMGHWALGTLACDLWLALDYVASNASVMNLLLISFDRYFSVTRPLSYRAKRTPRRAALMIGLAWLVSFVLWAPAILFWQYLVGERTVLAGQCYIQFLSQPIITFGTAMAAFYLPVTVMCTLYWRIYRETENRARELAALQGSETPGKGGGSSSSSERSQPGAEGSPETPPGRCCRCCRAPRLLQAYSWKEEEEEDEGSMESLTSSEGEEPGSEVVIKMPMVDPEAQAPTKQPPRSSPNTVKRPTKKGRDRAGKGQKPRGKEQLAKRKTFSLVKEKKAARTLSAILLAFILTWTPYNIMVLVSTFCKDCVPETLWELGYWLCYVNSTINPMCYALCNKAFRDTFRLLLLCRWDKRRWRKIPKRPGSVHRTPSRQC

O=c1[nH]c2ccc(Cl)cc2o1
inactive: Potency [1] | Potency [2] | Potency [3] | Potency [4] | Potency [5] | Potency [6] | Potency [7] | Potency [8] | Potency [9] | Potency [10] | Potency [11] | Potency [12] | Potency [13] | Potency [14] | Potency [15] | Potency [16] | Potency [17] | Potency [18]

Cc1ccc(C=O)cc1
inactive: Potency [1] | Potency [2] | Potency [3] | Potency [4] | Potency [5] | Potency [6] | Potency [7] | Potency [8] | Potency [9] | Potency [10] | Potency [12] | Potency [19] | Potency [13] | Potency [15] | Potency [16] | Potency [17] | Potency [18]

NCCc1ccc(O)c(O)c1
inactive: Potency [1] | Potency [2] | Potency [3] | Potency [4] | Potency [5] | Potency [6] | Potency [7] | Potency [8] | Potency [9] | Potency [10] | Potency [11] | Potency [13] | Potency [14] | Potency [15] | Potency [16] | Potency [18]
inactive and 6.01 µM (active): Potency [12]

COC(=O)Nc1nc2ccc(Sc3ccccc3)cc2[nH]1
active: Potency [2] 30.6 µM and 3.35 µM | Potency [10] 363 nM
inactive: Potency [1] | Potency [3] | Potency [4] | Potency [5] | Potency [6] | Potency [7] | Potency [8] | Potency [15] | Potency [16] | Potency [20] | Potency [17] | Potency [18]

NS(=O)(=O)c1ccc(NC(=O)CCC(=O)O)cc1
inactive: Potency [1] | Potency [2] | Potency [3] | Potency [4] | Potency [5] | Potency [6] | Potency [7] | Potency [8] | Potency [9] | Potency [10] | Potency [19] | Potency [13] | Potency [14] | Potency [15] | Potency [16] | Potency [20] | Potency [17] | Potency [18]

CCCCCCS
inactive: Potency [1] | Potency [2] | Potency [3] | Potency [4] | Potency [5] | Potency [6] | Potency [7] | Potency [8] | Potency [9] | Potency [10] | Potency [11] | Potency [12] | Potency [19] | Potency [13] | Potency [14] | Potency [15] | Potency [20] | Potency [17]

CCC(C(=O)NC(N)=O)c1ccccc1 (stereo not given)
inactive: Potency [1] | Potency [2] | Potency [3] | Potency [4] | Potency [5] | Potency [6] | Potency [7] | Potency [8] | Potency [9] | Potency [10] | Potency [11] | Potency [12] | Potency [19] | Potency [13] | Potency [14] | Potency [16] | Potency [17] | Potency [18]

CN(C)C(=S)SC(=S)N(C)C
41.8 µM (active) and inactive: Potency [8]
50.2 µM (active) and inactive: Potency [12]
active: Potency [1] 1.11 µM and 1.09 µM
inactive: Potency [2] | Potency [3] | Potency [4] | Potency [5] | Potency [6] | Potency [7] | Potency [9] | Potency [10] | Potency [11] | Potency [19] | Potency [13] | Potency [14] | Potency [16] | Potency [20] | Potency [17] | Potency [18]

O=S(=O)(O)c1ccc2c(N=Nc3ccc(S(=O)(=O)O)c4ccccc34)c(O)c(S(=O)(=O)O)cc2c1
inactive: activity change, negative = cytotoxicity [1] -5.59% [at 8.39 µM] | activity, positive = activation [2] -0.366% [at 8.39 µM] | activity change [3] 18.3% [at 5.22 µM, stronger effect = higher value] | activation [4] 0.398% [at 6.97 µM] | activation [5] 6.05% [at 5.23 µM] | activation [6] -6.7% [at 5.99 µM] | activation [7] -0.431% [at 5.99 µM] | activity change, negative = cytotoxicity [8] -6.02% [at 5.99 µM] | activation [10] -3.84% [at 5.99 µM] | activity, negative = inhibition [11] 0.404% [at 5.62 µM] | activation [12] 12.5% [at 7.02 µM] | activity, negative = inhibition [19] -10.6% [at 5.58 µM] | activation [13] 2.33% [at 6.97 µM] | activation [14] -1.25% [at 8.39 µM] | activity change, negative = inhibition [15] -1.96% [at 8.39 µM] | activity change, negative = inhibition [16] -2.48% [at 8.39 µM] | activation [20] -0.404% [at 8.39 µM] | activation [17] -0.0629% [at 8.39 µM] | activity change, negative = inhibition [18] 0.317% [at 8.38 µM]

Cn1cnc2c(F)c(Nc3ccc(Br)cc3Cl)c(C(=O)NOCCO)cc21
inactive: Potency [1] | Potency [2] | Potency [3] | Potency [4] | Potency [5] | Potency [6] | Potency [7] | Potency [8] | Potency [9] | Potency [10] | Potency [11] | Potency [12] | Potency [19] | Potency [13] | Potency [14] | Potency [15] | Potency [17] | Potency [18]

OCCN1CCNCC1
inactive: Potency [1] | Potency [2] | Potency [3] | Potency [4] | Potency [5] | Potency [6] | Potency [7] | Potency [8] | Potency [10] | Potency [11] | Potency [12] | Potency [19] | Potency [13] | Potency [14] | Potency [15] | Potency [16] | Potency [20] | Potency [17] | Potency [18]
